According to PubChem BioAssay (Tox21):
Records with an inconclusive call do not appear. Activity calls are given as the source filed them. Unless noted, calls come from the whole dose curve.

Experiments:
[1] = Nuclear factor erythroid 2-related factor 2/antioxidant responsive element (Nrf2/ARE) small molecule agonists: qHTS cell viability counter screen in human keratinocytes (AID 1919968; active = well fitted curve in the direction sought with a large enough effect in the repeat runs; an effect the other way counts as inactive or inconclusive; note: nearly all actives have a fitted effect of over 55% in size)
Procedure, shortened: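 HaCaT ARE reporter line, 1,500 cells/well; 5 h settle, 37 C/5% CO2; cpd in DMSO pinned; 23 h exposure; CellTiter-Fluor, 1 h; fluorescence.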

[2] = Nuclear factor erythroid 2-related factor 2/antioxidant responsive element (Nrf2/ARE) small molecule agonists: luciferase reporter gene qHTS assay in human keratinocytes (AID 1919969); note: nearly all actives have a fitted effect of over 35% in size
[3] = molecular target: Gonadotropin-releasing hormone receptor (Homo sapiens) (UniProt P30968); assay: Human gonadotropin-releasing hormone receptor (GnRHR) small molecule agonists, calcium flux assay in GnRHR-HEK293 cells (AID 1920063); note: nearly all actives have a fitted effect of over 35% in size
Procedure, shortened: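 GnRHR-HEK293, 1500 cells/well, 18 h 37 C/5% CO2; Ca dye 1 h 37 C; cpd pinned (DMSO), agonist mode; kinetic FL 480/540, 3 min, 1 s reads; 15 conc, n=3.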

[4] = molecular target: KiSS-1 receptor (Homo sapiens) (UniProt Q969F8); assay: Human kisspeptin (KISS1R) small molecule agonists, calcium flux assay in KISS1R-HEK293 cells (AID 1920064; active = well fitted curve in the direction sought with a large enough effect in the repeat runs; an effect the other way counts as inactive or inconclusive)
Procedure, shortened: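 Stable human KISS1R HEK293 line; 18 h plating, 37 C/5% CO2; calcium dye 1 h 37 C; compound pin transfer; kinetic fluorescence Ex/Em 480/540, 3 min.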

[5] = G protein-coupled receptor (GPCR) small molecule agonists, calcium flux assay: HEK293 wild type cell line counter screen (AID 1920065)
Procedure, shortened: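 Kinetic fluorescence at Ex/Em 480/540, recorded every second over 3 min, served as the read-out after compound addition. Each compound was tested at 15 concentrations in triplicate on cells pre-loaded with calcium dye for 1 h.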

[6] = p53 small molecule agonists, cell-based qHTS assay with human liver microsomes (AID 1963577);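 note: p53 response element beta-lactamase reporter cells with liver microsomes plus NADPH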
Procedure, shortened: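 In this qHTS, p53 response-element beta-lactamase cells receive test compound together with a microsome/NADPH activating system (0.5 mg/mL final each) and are incubated 16 h at 37 C before LiveBLAzer fluorescence detection.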

[7] = p53 small molecule agonists, cell-based qHTS assay with rat liver microsomes (AID 1963578)
Procedure, shortened: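 Agonist mode in p53RE-bla reporter cells, with compounds co-incubated 16 h at 37 C alongside 0.5 mg/mL rat liver microsomes and 0.5 mg/mL NADPH (final), followed by a 2 h LiveBLAzer detection step.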

[8] = p53 small molecule agonists, cell-based qHTS assay with human liver microsomes: qHTS cell viability counter screen (AID 1963579); note: nearly all actives have a fitted effect of over 45% in size
Procedure, shortened: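 Metabolically activated exposure: compounds, human liver microsomes and NADPH (0.5 mg/mL final apiece) were added to p53RE-bla cells seeded 5 h earlier, left 16 h at 37 C, and then assessed for viability by CellTiter-Glo luminescence.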

[9] = p53 small molecule agonists, cell-based qHTS assay with rat liver microsomes: qHTS cell viability counter screen (AID 1963580); note: nearly all actives have a fitted effect of over 45% in size
Procedure, shortened: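 In HCT-116 cells carrying a p53 response element-bla reporter, compounds were metabolically activated in situ by rat liver microsomes with NADPH over 16 h. Cell ATP content then served as the cytotoxicity measure.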

[10] = p53 small molecule agonists, cell-based qHTS assay (AID 1963582; active = well fitted activation curve with a large enough effect in the signal ratio in the repeat runs, not every such curve was filed as active; the % refers to the signal ratio)
Procedure, shortened: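 Reporter line: p53RE-bla. Pre-incubation 5 h, 37 C, 5% CO2; compound (DMSO, pin tool) 16 h, 37 C; B/G FRET substrate 2 h RT; fluorescence intensity read.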

[11] = molecular target: 5-hydroxytryptamine receptor 2A (Homo sapiens) (UniProt P28223); assay: 5-hydroxytryptamine receptor 2A (HTR2A) small molecule antagonists, cell-based qHTS assay (AID 1963586); note: nearly all actives have a fitted effect of over 45% in size
Procedure, shortened: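 Antagonist-mode intracellular calcium assay: DOI (4 nM) added after 5 min compound pre-incubation at room temperature to dye-loaded HTR2A-CHO cells. Fluorescence followed for 3 min, sampled every second.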

[12] = molecular target: 5-hydroxytryptamine receptor 2A (Homo sapiens) (UniProt P28223); assay: 5-hydroxytryptamine receptor 2A (HTR2A) small molecule agonists, cell-based qHTS assay (AID 1963587); note: nearly all actives have a fitted effect of over 30% in size
Procedure, shortened: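 HTR2A-CHO cells, plated 18 h at 37 C/5% CO2, dye-loaded 1 h at 37 C; compounds in DMSO added by pin tool (agonist mode). Intracellular calcium flux read as kinetic fluorescence on FDSS over 2 min at 1 s intervals.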

[13] = molecular target: Muscarinic acetylcholine receptor M1 (Homo sapiens) (UniProt P11229); assay: Cholinergic receptor muscarinic 1 (CHRM1) small molecule antagonists, cell-based qHTS assay (AID 1963588); note: nearly all actives have a fitted effect of over 40% in size
Procedure, shortened: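 CHRM1-CHO calcium-flux assay, antagonist mode. Cells were seeded 18 h, dye-loaded 1 h at 37 C and given compound for 5 min at RT, then acetylcholine was added at 50nM. FDSS fluorescence was read 3 min; 15 concentrations, three runs.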

[14] = cAMP Responsive Elements (CRE) small molecule agonists, cell-based qHTS assay (AID 1963590)
Procedure, shortened: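 HEK 293T CRE-bla, 2,000 cells/well, 18 h preincubation 37 C/5% CO2; cpds (DMSO) pinned, 3 h; LiveBLAzer B/G FRET substrate, 2 h RT.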

[15] = cAMP Responsive Elements (CRE) small molecule antagonists, cell-based qHTS assay (AID 1963591; active = well fitted inhibition curve with a large enough effect in the signal ratio in the repeat runs, not every such curve was filed as active; the % refers to the signal ratio)
Procedure, shortened: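 Beta-lactamase reporter read by FRET substrate (LiveBLAzer B/G) after 2 h at room temperature. CRE-bla HEK293T cells had received compound plus 0.25 uM (final) NKH477 for 3 h at 37 °C.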

[16] = molecular target: D(2) dopamine receptor (Homo sapiens) (UniProt P14416); assay: Dopamine D2 receptor (DRD2) small molecule agonists, cell-based qHTS assay (AID 1963594); note: nearly all actives have a fitted effect of over 35% in size
Procedure, shortened: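 HEK293 cells stably expressing DRD2 were cultured 24 h at 37 C, then given Ro20-1724 (0.1 mM final) and compounds for 10 min at room temperature. NKH477 (200nM) was then added for 30 min. cAMP was read by HTRF.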

[17] = molecular target: D(2) dopamine receptor (Homo sapiens) (UniProt P14416); assay: Dopamine D2 receptor (DRD2) small molecule antagonists, cell-based qHTS assay (AID 1963595; active = well fitted inhibition curve with a large enough effect in the signal ratio in the repeat runs, with a control signal flat; the % refers to the signal ratio)
Procedure, shortened: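 Stable D2 receptor HEK293 line, 24 h after seeding. Compound preincubated 10 min, then quinpirole (12 nM) with forskolin analogue NKH477 (200 nM), 30 min, room temperature. Detection by time-resolved FRET of cAMP.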

[18] = molecular target: Muscarinic acetylcholine receptor M1 (Homo sapiens) (UniProt P11229); assay: Cholinergic receptor muscarinic 1 (CHRM1) small molecule agonists, cell-based qHTS assay (AID 1963589); note: nearly all actives have a fitted effect of over 35% in size
Procedure, shortened: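 Human M1 in stable CHO line; 18 h plating, 1 h dye load 37 C; cpd added (agonist mode); Ca2+ fluorescence kinetic read, 1 s intervals; 15 conc, 3 runs.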

[19] = molecular target: Beta-2 adrenergic receptor (Homo sapiens) (UniProt P07550); assay: Adrenergic beta2 receptor (ADRB2) small molecule antagonists, cell-based qHTS assay (AID 1963592); note: series mostly up to about 92 µM; nearly all actives have a fitted effect of over 50% in size
Procedure, shortened: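 Cells (CHO, stable ADRB2 overexpression) incubated 18-20hr at 37C; compounds added from DMSO; agonist mix (1nM isoproterenol, 100uM IBMX, 25uM Ro-20-1724) added; 0.5hr RT; d2-cAMP and anti-cAMP-cryptate added; 1hr RT; 665/615 nm read.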

[20] = molecular target: Beta-2 adrenergic receptor (Homo sapiens) (UniProt P07550); assay: Adrenergic beta2 receptor (ADRB2) small molecule agonists, cell-based qHTS assay (AID 1963593);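 note: CHO cells stably overexpressing human ADRB2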
Procedure, shortened: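 CHO cells stably over-expressing ADRB2 were plated overnight at 37C, then dosed with compounds plus a stimulation mix containing 100uM IBMX and 25uM Ro-20-1724 for 0.5hr at room temperature. cAMP was measured by HTRF competition, 1hr.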
% is set by controls: 0 for no effect and ±100 for the full control effect.

Sequence of Muscarinic acetylcholine receptor M1 (Homo sapiens) (P11229 whole entry, looked up): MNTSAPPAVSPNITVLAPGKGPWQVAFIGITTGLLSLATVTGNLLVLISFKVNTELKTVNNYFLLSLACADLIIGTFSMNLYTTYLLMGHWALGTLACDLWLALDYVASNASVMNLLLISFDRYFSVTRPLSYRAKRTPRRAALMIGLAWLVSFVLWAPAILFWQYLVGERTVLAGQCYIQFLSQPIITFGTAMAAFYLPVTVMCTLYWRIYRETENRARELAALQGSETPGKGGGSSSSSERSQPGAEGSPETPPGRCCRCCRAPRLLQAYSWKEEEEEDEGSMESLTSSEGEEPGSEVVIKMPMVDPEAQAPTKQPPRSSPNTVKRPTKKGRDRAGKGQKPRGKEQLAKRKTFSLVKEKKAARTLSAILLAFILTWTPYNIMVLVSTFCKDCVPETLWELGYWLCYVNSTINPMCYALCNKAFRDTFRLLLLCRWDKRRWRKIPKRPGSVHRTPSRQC
Sequence of Gonadotropin-releasing hormone receptor (Homo sapiens) (P30968 whole entry, looked up): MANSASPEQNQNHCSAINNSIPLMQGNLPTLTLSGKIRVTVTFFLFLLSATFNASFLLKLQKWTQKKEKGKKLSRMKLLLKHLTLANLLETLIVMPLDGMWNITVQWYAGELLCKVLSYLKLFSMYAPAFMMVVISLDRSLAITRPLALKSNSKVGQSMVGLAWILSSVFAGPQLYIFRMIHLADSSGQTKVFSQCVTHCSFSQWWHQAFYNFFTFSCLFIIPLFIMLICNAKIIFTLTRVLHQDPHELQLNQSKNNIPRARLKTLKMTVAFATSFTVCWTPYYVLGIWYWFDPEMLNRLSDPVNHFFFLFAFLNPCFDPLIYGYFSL
Sequence of 5-hydroxytryptamine receptor 2A (Homo sapiens) (P28223 whole entry, looked up): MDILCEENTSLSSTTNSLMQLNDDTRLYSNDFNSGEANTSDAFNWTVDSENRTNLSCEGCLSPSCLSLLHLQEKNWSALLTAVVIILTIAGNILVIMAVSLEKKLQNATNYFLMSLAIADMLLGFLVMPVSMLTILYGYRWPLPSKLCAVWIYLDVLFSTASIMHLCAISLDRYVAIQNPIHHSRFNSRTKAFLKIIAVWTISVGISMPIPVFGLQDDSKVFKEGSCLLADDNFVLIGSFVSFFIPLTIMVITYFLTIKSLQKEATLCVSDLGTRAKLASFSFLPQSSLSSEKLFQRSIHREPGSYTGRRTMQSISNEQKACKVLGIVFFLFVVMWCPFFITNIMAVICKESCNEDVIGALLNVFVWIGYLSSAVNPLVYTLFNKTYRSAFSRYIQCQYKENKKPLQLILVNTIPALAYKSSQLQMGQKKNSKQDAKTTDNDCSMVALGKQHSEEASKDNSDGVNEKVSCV
Sequence of Beta-2 adrenergic receptor (Homo sapiens) (P07550 whole entry, looked up): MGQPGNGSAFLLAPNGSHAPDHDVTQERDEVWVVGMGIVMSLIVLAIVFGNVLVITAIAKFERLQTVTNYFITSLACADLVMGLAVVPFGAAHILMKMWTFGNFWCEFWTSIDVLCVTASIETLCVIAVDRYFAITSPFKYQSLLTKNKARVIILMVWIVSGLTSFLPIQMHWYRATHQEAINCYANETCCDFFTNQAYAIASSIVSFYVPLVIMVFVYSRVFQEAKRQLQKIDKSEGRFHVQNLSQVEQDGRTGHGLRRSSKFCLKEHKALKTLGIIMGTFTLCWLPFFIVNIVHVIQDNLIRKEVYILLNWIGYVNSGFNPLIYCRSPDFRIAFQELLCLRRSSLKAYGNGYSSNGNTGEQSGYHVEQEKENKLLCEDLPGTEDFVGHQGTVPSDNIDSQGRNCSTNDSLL
Sequence of D(2) dopamine receptor (Homo sapiens) (P14416 whole entry, looked up): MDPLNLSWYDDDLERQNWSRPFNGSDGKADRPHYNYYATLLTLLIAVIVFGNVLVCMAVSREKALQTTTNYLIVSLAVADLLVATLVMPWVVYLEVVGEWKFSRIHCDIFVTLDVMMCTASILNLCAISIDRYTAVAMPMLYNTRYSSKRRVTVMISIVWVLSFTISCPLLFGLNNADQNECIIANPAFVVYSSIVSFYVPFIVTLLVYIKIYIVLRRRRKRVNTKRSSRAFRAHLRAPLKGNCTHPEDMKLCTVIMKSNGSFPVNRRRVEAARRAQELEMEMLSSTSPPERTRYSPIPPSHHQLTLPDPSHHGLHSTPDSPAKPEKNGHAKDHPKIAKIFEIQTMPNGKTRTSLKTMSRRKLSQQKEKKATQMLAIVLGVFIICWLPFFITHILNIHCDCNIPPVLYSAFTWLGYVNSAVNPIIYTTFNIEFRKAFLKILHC
Sequence of KiSS-1 receptor (Homo sapiens) (Q969F8 whole entry, looked up): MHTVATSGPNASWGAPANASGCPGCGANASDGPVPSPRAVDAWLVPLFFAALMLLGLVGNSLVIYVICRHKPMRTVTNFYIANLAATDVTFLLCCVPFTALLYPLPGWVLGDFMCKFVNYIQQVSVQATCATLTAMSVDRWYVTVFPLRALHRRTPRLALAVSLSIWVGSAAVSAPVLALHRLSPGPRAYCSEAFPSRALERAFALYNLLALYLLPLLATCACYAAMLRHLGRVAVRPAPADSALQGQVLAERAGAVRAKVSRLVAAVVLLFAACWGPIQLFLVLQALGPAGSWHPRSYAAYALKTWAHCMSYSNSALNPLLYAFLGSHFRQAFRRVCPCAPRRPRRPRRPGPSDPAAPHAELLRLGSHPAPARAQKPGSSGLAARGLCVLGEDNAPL

O=C(O)CP(=O)(O)O
inactive: Potency [1] | Potency [2] | Potency [3] | outcome [4] | outcome [5] | Potency [6] | Potency [7] | Potency [8] | Potency [9] | Potency [10] | Potency [11] | Potency [12] | Potency [13] | Potency [14] | Potency [15] | Potency [16] | Potency [17]

CCC1NC(=O)c2cc(S(N)(=O)=O)c(Cl)cc2N1 (stereo not given)
inactive: Potency [1] | Potency [2] | Potency [3] | outcome [4] | outcome [5] | Potency [6] | Potency [7] | Potency [8] | Potency [9] | Potency [10] | Potency [11] | Potency [13] | Potency [18] | Potency [19] | Potency [20] | Potency [16]

CC(=O)OCC(C)C
inactive: Potency [1] | Potency [2] | Potency [3] | outcome [4] | outcome [5] | Potency [6] | Potency [7] | Potency [8] | Potency [9] | Potency [10] | Potency [11] | Potency [12] | Potency [18] | Potency [14] | Potency [15] | Potency [19] | Potency [20] | Potency [16] | Potency [17]

NCCOCCOCCN
inactive: Potency [1] | Potency [2] | Potency [3] | outcome [4] | outcome [5] | Potency [6] | Potency [7] | Potency [8] | Potency [9] | Potency [10] | Potency [11] | Potency [12] | Potency [18] | Potency [14] | Potency [15] | Potency [19] | Potency [20] | Potency [16] | Potency [17]

Cc1c(C(=O)NCCO)[n+](=O)c2ccccc2n1[O-]
inactive: Potency [1] | Potency [2] | Potency [3] | outcome [4] | outcome [5] | Potency [6] | Potency [7] | Potency [8] | Potency [9] | Potency [10] | Potency [11] | Potency [12] | Potency [18] | Potency [14] | Potency [15] | Potency [19] | Potency [16] | Potency [17]

CCN1CCCC1CN (stereo not given)
inactive: Potency [1] | Potency [2] | Potency [3] | outcome [4] | outcome [5] | Potency [6] | Potency [7] | Potency [8] | Potency [9] | Potency [10] | Potency [11] | Potency [12] | Potency [13] | Potency [19] | Potency [20] | Potency [16] | Potency [17]

O=c1[nH]c(=O)c2[nH]c(=O)[nH]c2[nH]1
inactive: activity change, negative = cytotoxicity [1] 13.3% [at 8.39 µM] | activity, positive = activation [2] 2.42% [at 8.39 µM] | activity change [3] -0.425% [at 5.22 µM, hits give high values] | activation [4] -0.365% [at 6.97 µM] | activation [5] 1.57% [at 5.23 µM] | activation [6] -6.75% [at 5.99 µM] | activation [7] 1.18% [at 5.99 µM] | activity change, negative = cytotoxicity [8] -5.03% [at 5.99 µM] | activity change, negative = cytotoxicity [9] -22.6% [at 5.99 µM] | activation [10] 1.49% [at 5.99 µM] | activation [12] -9.75% [at 7.02 µM] | activity, negative = inhibition [13] 3.65% [at 5.58 µM] | activation [18] -0.246% [at 6.97 µM] | activation [14] 1.51% [at 8.39 µM] | activity change, negative = inhibition [15] -5.1% [at 8.39 µM] | activity change, negative = inhibition [19] -4.56% [at 8.39 µM] | activation [20] 11.5% [at 8.39 µM] | activation [16] 0.309% [at 8.39 µM] | activity change, negative = inhibition [17] -2.53% [at 8.38 µM]
